# Experimental data from ChEMBL document CHEMBL3988442, “University of Dundee, Small-Polar-MMV Screening Library” (2021).
# Among all 69,000 compounds or so, about 1,000 (1.4%) showed an effect of 50% or more. This is one part of a sample in which strong results are shown more often than they occur.
# System: Leishmania donovani
# Experiment: Leishmania intramacrophage assay
# Format: functional, organism-based
# Parameters: scale not given: in the data most compounds retested in dose-response had high values
smiles,measurement,setting,value
CCn1c(NCc2ccco2)nc2c(C)nn(C)c2c1=O,Percent Effect,"30 µM, 30.03 µM",16.24%
Cc1cc(CN2CCN(C(C)C)C(CCO)C2)[nH]n1 (stereo not drawn),Percent Effect,"30.3 µM, […]",0.4197%
c1ccc(Cc2nnc([C@H]3CCN(C4CCCCC4)C3)o2)cc1,Percent Effect,"30.3 µM, […]",11.62%
COc1ccccc1-n1nc(CC(C)C)nc1CSc1nnc(N)s1,Percent Effect,"30.3 µM, […]",13.73%
CN(C)C(=O)COC[C@]12COC[C@H]1CN(C1CCCC1)C2.O=C(O)C(F)(F)F,Percent Effect,"30.3 µM, […]",40.35%
CC(C)(C)NC(=O)CN1CCNCC1.Cl.Cl,Percent Effect,"30.3 µM, […]",11.16%
O=C(O)C(F)(F)F.O=C1CC2(CCN(CC3CC3)C2)CN1c1ccc2c(c1)OCO2 (stereo not drawn),Percent Effect,"30 µM, 30.03 µM",25.29%
Cc1c(C(C)N)cnn1-c1cccc2ccccc12 (stereo not drawn),Percent Effect,"30.3 µM, […]",22.69%
Cc1ccc(-c2noc(CCC(=O)NC(C)Cn3cccn3)n2)cc1 (stereo not drawn),Percent Effect,"30.3 µM, […]",22.16%
Cn1cc(NS(=O)(=O)c2ccc(C(F)(F)F)cc2)ccc1=O,Percent Effect,30 µM,-2.5%
CCCc1ccc(S(=O)(=O)Nc2ccc(=O)n(C)c2)cc1,Percent Effect,30 µM,20.55%
Cc1ccc(S(=O)(=O)Nc2ccc(=O)n(C)c2)cc1,Percent Effect,"30 µM, 30.03 µM",54.33%
CCN1CC2(CC1=O)CN(Cc1ccoc1)CCN(C(=O)C(C)C)C2 (stereo not drawn),Percent Effect,"30.3 µM, […]",8.034%
O=C(c1ccc(Br)o1)N1CCN(Cc2ccc(OC(F)(F)F)cc2)CC1,Percent Effect,"30 µM, 30.03 µM",31.07%
CN(CCc1cccc2ccccc12)Cc1nc(N)nc(N(C)C)n1,Percent Effect,"30.3 µM, […]",94.18%
CN(Cc1nc(N)nc(N(C)C)n1)Cc1cccc2ccccc12,Percent Effect,"30.3 µM, […]",1.643%
CN(CC(=O)Nc1cccc(F)c1)Cc1nc(N)nc(N(C)C)n1,Percent Effect,"30.3 µM, […]",21.77%
Cc1ccc(CN2CCCC3(CCN(S(C)(=O)=O)C3)C2)o1.O=C(O)C(F)(F)F (stereo not drawn),Percent Effect,"30 µM, 30.03 µM",4.141%
Cc1nnc(SCCCNc2cc(C3CC3)ncn2)s1,Percent Effect,"30.3 µM, […]",31.22%
COCc1cc(NCCCSc2nnc(C)s2)ncn1,Percent Effect,"30.3 µM, […]",26.84%
COc1cc(NCCCSc2nnc(C)s2)ncn1,Percent Effect,"30.3 µM, […]",57.45%
Cc1nnc2n1CCN(C(=O)COCCOc1ccccc1)C2,Percent Effect,"30 µM, 30.03 µM",16.55%
Cc1cc(CN2CCCC(C)(CO)C2)ccc1F (stereo not drawn),Percent Effect,"30 µM, 30.03 µM",31.69%
Cc1nc(C)n(CC2CN(Cc3noc(C4CC4)n3)CCO2)n1 (stereo not drawn),Percent Effect,"30.3 µM, […]",-6.202%
Cc1cnc(CCNC(=O)C2CCN(S(=O)(=O)c3ccc(F)cc3)C2)s1 (stereo not drawn),Percent Effect,"30.3 µM, […]",33.75%
COCCN1CCC(CN(CC2CCCO2)C(=O)Cc2cccs2)CC1 (stereo not drawn),Percent Effect,"30.3 µM, […]",8.21%
COCCN1CCC(CN(CC2CCCO2)C(=O)Cn2cccn2)CC1 (stereo not drawn),Percent Effect,"30.3 µM, […]",58.18%
COCCN1CCC(CN(CC2CCCO2)C(=O)COC)CC1 (stereo not drawn),Percent Effect,"30 µM, 30.03 µM",-10.91%
Cc1nc(NC(=O)N2CCCC(C(C)(C)O)C2)nn1C (stereo not drawn),Percent Effect,"30.3 µM, […]",-6.912%
Cc1cccc(N2CCN(C(=O)C3CC4(CCNCC4)CN3)CC2)n1 (stereo not drawn),Percent Effect,"30.3 µM, […]",82.82%
Cc1cnccc1N1CCN(C(=O)C2CC3(CCNCC3)CN2)CC1 (stereo not drawn),Percent Effect,"30.3 µM, […]",-56.52%
O=C(C1CC2(CCNCC2)CN1)N1CCN(c2ccccc2)CC1 (stereo not drawn),Percent Effect,"30.3 µM, […]",-6.874%
Cc1cccc(-c2nc(C)nn2CN2CCC3(CC2)OCCO3)c1,Percent Effect,"30.3 µM, […]",-6.145%
CCc1nnc(SCc2cc(=O)n3c4c(sc3n2)CCCC4)[nH]1,Percent Effect,"30.3 µM, […]",54.93%
Cc1nnc(SCc2cc(=O)n3c4c(sc3n2)CCCC4)[nH]1,Percent Effect,"30.3 µM, […]",36.41%
CCCc1nnc(SCc2cc(=O)n3c4c(sc3n2)CCCC4)[nH]1,Percent Effect,"30.3 µM, […]",1.73%
CN[C@@H]1CCC[C@@H](Oc2ccccc2Oc2ccc(C)cc2)[C@@H]1O,Percent Effect,"30.3 µM, […]",98.74%
COCC1CCN(S(=O)(=O)N2C[C@H](c3ccccc3)[C@@H](N)C2)CC1,Percent Effect,"30.3 µM, […]",12.44%
Cc1occc1C(=O)N1C[C@@H](C(=O)N2CCCCO2)C[C@H]2OCC[C@H]21,Percent Effect,"30.3 µM, […]",22.98%
CN(CC(=O)Nc1cc(CC2CCCCC2)n[nH]1)S(C)(=O)=O,Percent Effect,"30.3 µM, […]",66.78%
CN(CC(=O)Nc1cc(-c2cc(Cl)cc(Cl)c2)[nH]n1)S(C)(=O)=O,Percent Effect,"30.3 µM, […]",5.087%
CN(CC(=O)Nc1cc(C(C)(C)C)n[nH]1)S(C)(=O)=O,Percent Effect,"30.3 µM, […]",-19.26%
Cc1nc(CN2CCCC2c2c(C)nn(C)c2Cl)no1 (stereo not drawn),Percent Effect,"30 µM, 30.03 µM",17.3%
CN(C)Cc1cc(C2CCCCN2S(=O)(=O)Cc2ccccc2)nn1C.Cl (stereo not drawn),Percent Effect,"30.3 µM, […]",-6.731%
CC(NCC(N)=O)c1c(F)cccc1Cl (stereo not drawn),Percent Effect,"30.3 µM, […]",61.56%
CC(C)NC(=O)CNC(C)c1c(F)cccc1Cl (stereo not drawn),Percent Effect,"30.3 µM, […]",-24.44%
CNC(=O)NC(C)c1c(F)cccc1Cl (stereo not drawn),Percent Effect,"30.3 µM, […]",-84.02%
Cn1c(-c2ccccc2Cl)nc2cc(C(=O)NCC3(CO)CC3)cnc21,Percent Effect,"30.3 µM, […]",6.788%
O=c1n(CCNCc2cccc3ccccc23)nc2ccccn12,Percent Effect,"30.3 µM, […]",37.73%
CCC(O)c1nc2c([nH]1)CC(C)(C)CNC2=O (stereo not drawn),Percent Effect,"30.3 µM, […]",4.98%
Cn1ncc2c1C(COCC1CC1)CN(Cc1ccoc1)C2 (stereo not drawn),Percent Effect,"30 µM, 30.03 µM",18.09%
O=C(NCCN1CCC(c2cccs2)CC1)Nc1cccs1,Percent Effect,"30 µM, 30.03 µM",29.53%
CC(=O)NCCN1CCC(c2cccs2)CC1,Percent Effect,"30 µM, 30.03 µM",14.89%
